Compounds without any hit were thinned out: in the full panel of roughly 83,000, 20% have a hit.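 Results are percent growth after 48 hours of single-concentration exposure. 100 means growth as in untreated cells, lower positive values show inhibition; negative values down to -100 show cell death.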 Values without a mark were called inactive. Activity calls are given as the source filed them. Rule for the calls: active = growth percent below 10; inactive = the rest.

Test systems include T-47D breast; BT-549 breast; MDA-MB-435 melanoma; SW-620 colon; MCF7 breast; HCT-116 colon; HCC-2998 colon; KM12 colon.
Holding throughout (test): NCI-60 one-dose screen, 48 h (100 = growth as untreated, 0 = no growth, -100 = all killed)
Common to all, as to conditions: 10 µM unless noted

In the case of `Cc1nc2sc(C(=O)Nc3ccc(Br)cc3)c(N)c2cc1C(O)c1ccccc1` (stereo not given), the growth was 45.6% in the experiment with T-47D breast; 71.1% with BT-549 breast; 1.03% (active) in the experiment on MDA-MB-435 melanoma; 45.8% in the experiment on SW-620 colon; 33.8% with MCF7 breast; 29.9% in the experiment with HCT-116 colon. The growth in the experiment with HCC-2998 colon is 76.5%; with KM12 colon, 49.2%.
Consider `CC1=C([Se]CC(OC(=O)CC[Se]c2ccccc2)C(=O)NC(C)(C)C)C(=O)c2ccccc2C1=O` (stereo not given), for which the growth was -54.5% (active) in the experiment with T-47D breast; -89% (active) in the experiment on BT-549 breast; -61.7% (active) in the experiment on MDA-MB-435 melanoma; -76.9% (active) with SW-620 colon; -54.7% (active) in the experiment on MCF7 breast; -61.9% (active) in the experiment with HCT-116 colon. In addition, the growth is -87.2% (active) in the experiment on HCC-2998 colon and -92.3% (active) with KM12 colon.
Regarding `COc1ccccc1CNc1c2ccccc2nc2ccccc12`, the growth is 46.2% in the experiment with T-47D breast; 77% in the experiment on BT-549 breast; 42.6% with MDA-MB-435 melanoma; 22.1% with SW-620 colon; 16.8% in the experiment on MCF7 breast; 12.7% in the experiment on HCT-116 colon. Moreover, the growth was 38.8% in the experiment with HCC-2998 colon and 32.9% in the experiment with KM12 colon.
With `O=S(=O)(Nc1cc(Cl)ccc1Cl)c1ccc(-c2cnc(C3CC3)o2)cc1`, the growth is 28.7% with T-47D breast; 40.5% in the experiment with BT-549 breast; -12% (active) in the experiment with MDA-MB-435 melanoma; 21% in the experiment on SW-620 colon; 12.9% in the experiment with MCF7 breast; 21.5% in the experiment with HCT-116 colon. Moreover, the growth in the experiment with HCC-2998 colon is 67.4%; in the experiment with KM12 colon, 24%.
`COc1ccc(C(=O)C/C(=C\c2ccc(Cl)cc2)C(=O)NCc2ccccc2)cc1`: the growth with T-47D breast was 65.3%; in the experiment with BT-549 breast, 110%; in the experiment with MDA-MB-435 melanoma it was 68.8%; in the experiment on SW-620 colon, 98.2%; with MCF7 breast, 86.1%; in the experiment with HCT-116 colon, 82.5%. Moreover, the results for the growth with HCC-2998 colon and with KM12 colon were 93.1% and 99.7%, respectively.
With `CSc1nnc(-c2cc3c([nH]c4ccccc43)c(-c3cccc(O)c3)n2)n1-c1ccccc1`, the growth in the experiment with T-47D breast is 44.9%; with BT-549 breast, 37.6%; with MDA-MB-435 melanoma it was -49.9% (active); in the experiment on SW-620 colon it was 31.3%; in the experiment on MCF7 breast, 13.2%; with HCT-116 colon it was 18.3%. The growth was 67.3% in the experiment on HCC-2998 colon and 21.6% in the experiment on KM12 colon.
For the compound `CCC(=O)Oc1ccc(-c2ccccc2)cc1Br`, the growth was 101% in the experiment on T-47D breast; 109% in the experiment with BT-549 breast; 109% with MDA-MB-435 melanoma; 99.1% in the experiment on SW-620 colon; 93.6% in the experiment on MCF7 breast; 104% in the experiment on HCT-116 colon. In addition, the growth was 112% in the experiment on HCC-2998 colon and 111% in the experiment on KM12 colon.
On to `CCCn1cc2c(=O)nc3sc(Cc4ccccc4)c(C)n3c2n1`, for which the growth in the experiment on T-47D breast is 84.8%; with BT-549 breast it was 106%; in the experiment on MDA-MB-435 melanoma it was 106%; with SW-620 colon, 101%; in the experiment with MCF7 breast, 91.6%; in the experiment with HCT-116 colon, 102%. In addition, the results for the growth in the experiment on HCC-2998 colon and with KM12 colon were 104% and 94.4%, respectively.
`CCOC(=O)c1c(NC(=O)c2cccc(C(F)(F)F)c2)sc2c(CN(C)C)c(O)ccc12`: the growth with T-47D breast is 70.3%; in the experiment on BT-549 breast it was 96.3%; in the experiment with MDA-MB-435 melanoma it was -22.6% (active); with SW-620 colon it was -6.39% (active); with MCF7 breast, 26.3%; in the experiment with HCT-116 colon it was 33.7%. The growth in the experiment on HCC-2998 colon is -64.2% (active); in the experiment with KM12 colon, 79.4%.
`COC(=O)/C=C1/SC(=Nc2ccc(C(F)(F)F)cc2)N(CCc2c[nH]c3ccc(O)cc23)C1=O`: the growth in the experiment with T-47D breast was 17.3%; in the experiment on BT-549 breast, -32.7% (active); in the experiment on MDA-MB-435 melanoma, 24%; in the experiment on SW-620 colon it was 3.9% (active); with MCF7 breast it was 12.5%; in the experiment on HCT-116 colon, -71.9% (active). In addition, the growth is -61.4% (active) with HCC-2998 colon and 18.3% in the experiment with KM12 colon.
Take `O=C(CN1CCOCC1)Nc1nc(-c2cc3ccccc3oc2=O)cs1`: the growth was 111% with T-47D breast; 98.5% with BT-549 breast; 104% in the experiment with MDA-MB-435 melanoma; 101% in the experiment on SW-620 colon; 79.2% in the experiment with MCF7 breast; 99% with HCT-116 colon. The values for the growth with HCC-2998 colon and with KM12 colon were 103% and 100%, respectively.
On to `COc1cccc(CNc2ccc3ncnc(Nc4ccc(F)c(Cl)c4)c3c2)c1`, for which the growth is 51.3% in the experiment on T-47D breast; 86.8% in the experiment with BT-549 breast; 78.3% with MDA-MB-435 melanoma; 76.6% in the experiment on SW-620 colon; 65.2% with MCF7 breast; 64.9% in the experiment with HCT-116 colon. The growth with HCC-2998 colon is 86.4%; with KM12 colon it was 76.6%.
With `COC1=CC(c2ccc[nH]2)=N/C1=C\c1[nH]c(C)c(C(=O)OC(C)C)c1C`, the growth in the experiment with T-47D breast was -69.2% (active); with BT-549 breast it was -7.21% (active); with MDA-MB-435 melanoma it was -66.2% (active); in the experiment with SW-620 colon, -29.2% (active); in the experiment on MCF7 breast it was -35.5% (active); in the experiment with HCT-116 colon, -90.3% (active). Besides, the growth in the experiment with HCC-2998 colon was -53.2% (active); in the experiment on KM12 colon, -66.3% (active).
On to `COc1cc(-c2nc3sccn3c2-c2ccnc(NCCNS(=O)(=O)c3ccccc3)n2)ccc1F`, for which the growth in the experiment on T-47D breast is 14.3%; in the experiment with BT-549 breast, 67.8%; in the experiment with MDA-MB-435 melanoma, 26%; with SW-620 colon, 86.4%; with MCF7 breast, 37.9%; in the experiment with HCT-116 colon it was 42.6%. Besides, the growth with HCC-2998 colon is 96.5%; in the experiment on KM12 colon it was 17.1%.
For the compound `COc1ccc(C/C(C)=C(/c2ccc(OCCN(C)C)cc2)c2ccc(OC(=O)NCc3ccccc3)cc2)cc1`, the growth in the experiment on T-47D breast is 51.7%; in the experiment on BT-549 breast, 82.5%; in the experiment on MDA-MB-435 melanoma, 74.4%; with SW-620 colon it was 61.5%; in the experiment with MCF7 breast, 21.2%; in the experiment with HCT-116 colon, 52.1%. Moreover, the growth is 66.6% in the experiment on HCC-2998 colon and 72.6% in the experiment on KM12 colon.

For the origin of these results see PubChem BioAssay (NCI).
